Results: PubChem BioAssay (NCI)
About 79,000 compounds went through this panel and 15% of them were active in at least one assay; those are over-represented in the sample as a whole. Calls of active or inactive are those of the source. Cut-off read from the data, not from the text of the source: active = growth inhibition above about 70%; inactive = the rest.

assay: NCI Yeast Anticancer Drug Screen. Data for the sgs1 mgt1 strain (AID 161);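 note: 0% = growth of cultures given vehicle only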; conditions: S. cerevisiae sgs1 mgt1 strain, at 5.0 µM (retest, dose inferred, filed as 0.5), hits give high values
Method in brief: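 Read-out: growth inhibition vs vehicle controls. Cells: mutant yeast strain deficient in DNA damage repair.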

SMILES	growth inhibition
O=C(O)/C=C/C(=O)Nc1cccc2ccccc12	21% (inactive)
CCCCCN=C(C)C(C)=NCCCCC	9% (inactive)
Oc1ccc(N=Nc2ccccc2)c(O)c1.Oc1ccc(N=Nc2ccccc2)c(O)c1.[Cu]	21% (inactive)
NNc1c(Cl)cc(Cl)cc1Cl	12% (inactive)
C=C1C[C@H](O)[C@H]2C(C[Se]c3ccccc3)C(=O)O[C@@H]2[C@H]2[C@H](C)C(O)C[C@@H]12 (stereo not given in full)	9% (inactive)
O=C(CBr)Oc1ccc(-c2cccc(Br)c2)cc1	15% (inactive)
CCCCC1=NCCc2c1cc1c([nH]c3ccccc31)c2C	-8% (inactive)
CCOC(=O)NC(=S)Nc1ccsc1	1% (inactive)
CCCCCCCCCCCCCCCCNC(C)c1ccccc1 (stereo not given)	6% (inactive)
Cc1ccc(C2(O)CC(c3ccc([N+](=O)[O-])o3)=NN2C(=O)COc2ccc(Cl)cc2)cc1 (stereo not given)	39% (inactive)
CCOC(=O)/C(C#N)=C/c1ccccc1Br	7% (inactive)
CCCCCCCCCCCCCCCCNCCCCCCCC(=O)O	14% (inactive)
CC[N+]1(C)CCC(O)(c2ccc(Cl)c(Cl)c2)C(C(=O)c2ccc(Cl)c(Cl)c2)C1 (stereo not given)	11% (inactive)
CC(=O)Nc1nnc(-c2coc3ccccc3c2=O)s1	1% (inactive)
CCC(C)(C)NCCCCCNc1cc(OC)cc2cccnc12	4% (inactive)
CSC(=Nc1ccccc1)/N=C(\SCc1ccccc1)N(C)C	27% (inactive)
N=Cc1cc([N+](=O)[O-])ccc1O	-2% (inactive)
CCCCCCCC(=O)/C=C/c1ccc(C)cc1	-69% (inactive)
Cc1ccc(S(=O)(=O)N/N=C2/CC[C@H](C(C)(C)C)C[C@@H]2C)cc1	-2% (inactive)
Nc1ccc2c(c1)CCc1ccccc1-2	2% (inactive)

SMILES	growth inhibition
CN(C)CCC(=O)[C@@]1(O)CC[C@H]2[C@@H]3CC=C4C[C@@H](O)CC[C@]4(C)[C@H]3CC[C@@]21C	20% (inactive)
CC(=O)OC1COC(N2C(=O)C(=O)c3cc(Br)ccc32)C(OC(C)=O)C1OC(C)=O (stereo not given)	-16% (inactive)
Cc1ccc(N2CCN(c3c(N)cncc3Br)CC2)cc1	0% (inactive)
O=C(O)c1ccccc1SC(Sc1ccccc1C(=O)O)c1cccc(Cl)c1	22% (inactive)
CC[N+](C)(CC)CCC(=O)/C=C/c1ccccc1	5% (inactive)
COc1ccc(C(C)c2cc3c(cc2OC/C(C)=N/NC(N)=O)OCO3)cc1 (stereo not given)	41% (inactive)
CN=C(N)N/N=C(\C)c1ccc2c(c1)Cc1cc(Cl)ccc1-2	13% (inactive)
CCCCCCCCN/N=C(/C)CCCCCO	1% (inactive)
O=[N+]([O-])c1cccc2c(O)cccc12	-2% (inactive)
O=C1C(=O)c2ccccc2C(O)=C1Sc1ccccc1	44% (inactive)
CC(=O)N(O)c1ccc2c(c1)Cc1cc(F)ccc1-2	65% (inactive)
CC12CCC(=O)C=C1CCC1C2CCC2(C)C(c3cnc[nH]3)CCC12 (stereo not given)	39% (inactive)
O=C1OC(C2OC(=O)C(=O)C2C(=O)c2ccc(Cl)c(Cl)c2)C(C(=O)c2ccc(Cl)c(Cl)c2)C1=O (stereo not given)	14% (inactive)
CC/C(C)=C1\CCC(CN2CCOCC2)C1=O (stereo not given)	24% (inactive)
COc1ccc(C2CC(=O)CC(=O)C2)cc1	-7% (inactive)
Cc1ccc(O)c(C(c2ccc([N+](=O)[O-])cc2)c2cc(C)ccc2O)c1	51% (inactive)
O=C1OS(=O)(=O)c2cc3c(cc21)C1C(C2C3C3(Cl)C(Cl)=C(Cl)C2(Cl)C3(Cl)Cl)C2(Cl)C(Cl)=C(Cl)C1(Cl)C2(Cl)Cl (stereo not given)	55% (inactive)
CCOC(=O)C1SC(=S)N(C)C1=O (stereo not given)	8% (inactive)
O=C(c1ccc(Cl)c([N+](=O)[O-])c1)c1ccc(Cl)c([N+](=O)[O-])c1	13% (inactive)
Cc1cc[c]([Sn]([Cl])([O][Sn]([Cl])([c]2ccc(C)cc2)[c]2ccc(C)cc2)[c]2ccc(C)cc2)cc1	29% (inactive)

same assay, conditions: S. cerevisiae sgs1 mgt1 strain, at 50.0 µM (retest, dose inferred, filed as 5.0), hits give high values

SMILES	growth inhibition
O=C(O)/C=C/C(=O)Nc1cccc2ccccc12	100% (active)
CCCCCN=C(C)C(C)=NCCCCC	50% (inactive)
Oc1ccc(N=Nc2ccccc2)c(O)c1.Oc1ccc(N=Nc2ccccc2)c(O)c1.[Cu]	97% (active)
NNc1c(Cl)cc(Cl)cc1Cl	94% (active)
C=C1C[C@H](O)[C@H]2C(C[Se]c3ccccc3)C(=O)O[C@@H]2[C@H]2[C@H](C)C(O)C[C@@H]12 (stereo not given in full)	61% (inactive)
O=C(CBr)Oc1ccc(-c2cccc(Br)c2)cc1	100% (active)
CCCCC1=NCCc2c1cc1c([nH]c3ccccc31)c2C	85% (active)
CCOC(=O)NC(=S)Nc1ccsc1	0% (inactive)
CCCCCCCCCCCCCCCCNC(C)c1ccccc1 (stereo not given)	4% (inactive)
Cc1ccc(C2(O)CC(c3ccc([N+](=O)[O-])o3)=NN2C(=O)COc2ccc(Cl)cc2)cc1 (stereo not given)	39% (inactive)
CCOC(=O)/C(C#N)=C/c1ccccc1Br	13% (inactive)
CCCCCCCCCCCCCCCCNCCCCCCCC(=O)O	92% (active)
CC[N+]1(C)CCC(O)(c2ccc(Cl)c(Cl)c2)C(C(=O)c2ccc(Cl)c(Cl)c2)C1 (stereo not given)	99% (active)
CC(=O)Nc1nnc(-c2coc3ccccc3c2=O)s1	-3% (inactive)
CCC(C)(C)NCCCCCNc1cc(OC)cc2cccnc12	22% (inactive)
CSC(=Nc1ccccc1)/N=C(\SCc1ccccc1)N(C)C	99% (active)
N=Cc1cc([N+](=O)[O-])ccc1O	93% (active)
CCCCCCCC(=O)/C=C/c1ccc(C)cc1	-65% (inactive)
Cc1ccc(S(=O)(=O)N/N=C2/CC[C@H](C(C)(C)C)C[C@@H]2C)cc1	98% (active)
Nc1ccc2c(c1)CCc1ccccc1-2	52% (inactive)

SMILES	growth inhibition
CN(C)CCC(=O)[C@@]1(O)CC[C@H]2[C@@H]3CC=C4C[C@@H](O)CC[C@]4(C)[C@H]3CC[C@@]21C	71% (active)
CC(=O)OC1COC(N2C(=O)C(=O)c3cc(Br)ccc32)C(OC(C)=O)C1OC(C)=O (stereo not given)	0% (inactive)
Cc1ccc(N2CCN(c3c(N)cncc3Br)CC2)cc1	18% (inactive)
O=C(O)c1ccccc1SC(Sc1ccccc1C(=O)O)c1cccc(Cl)c1	99% (active)
CC[N+](C)(CC)CCC(=O)/C=C/c1ccccc1	55% (inactive)
COc1ccc(C(C)c2cc3c(cc2OC/C(C)=N/NC(N)=O)OCO3)cc1 (stereo not given)	87% (active)
CN=C(N)N/N=C(\C)c1ccc2c(c1)Cc1cc(Cl)ccc1-2	97% (active)
CCCCCCCCN/N=C(/C)CCCCCO	1% (inactive)
O=[N+]([O-])c1cccc2c(O)cccc12	31% (inactive)
O=C1C(=O)c2ccccc2C(O)=C1Sc1ccccc1	95% (active)
CC(=O)N(O)c1ccc2c(c1)Cc1cc(F)ccc1-2	35% (inactive)
CC12CCC(=O)C=C1CCC1C2CCC2(C)C(c3cnc[nH]3)CCC12 (stereo not given)	82% (active)
O=C1OC(C2OC(=O)C(=O)C2C(=O)c2ccc(Cl)c(Cl)c2)C(C(=O)c2ccc(Cl)c(Cl)c2)C1=O (stereo not given)	97% (active)
CC/C(C)=C1\CCC(CN2CCOCC2)C1=O (stereo not given)	70% (active)
COc1ccc(C2CC(=O)CC(=O)C2)cc1	2% (inactive)
Cc1ccc(O)c(C(c2ccc([N+](=O)[O-])cc2)c2cc(C)ccc2O)c1	57% (inactive)
O=C1OS(=O)(=O)c2cc3c(cc21)C1C(C2C3C3(Cl)C(Cl)=C(Cl)C2(Cl)C3(Cl)Cl)C2(Cl)C(Cl)=C(Cl)C1(Cl)C2(Cl)Cl (stereo not given)	80% (active)
CCOC(=O)C1SC(=S)N(C)C1=O (stereo not given)	99% (active)
O=C(c1ccc(Cl)c([N+](=O)[O-])c1)c1ccc(Cl)c([N+](=O)[O-])c1	90% (active)
Cc1cc[c]([Sn]([Cl])([O][Sn]([Cl])([c]2ccc(C)cc2)[c]2ccc(C)cc2)[c]2ccc(C)cc2)cc1	63% (inactive)
